Measured values taken from PubChem BioAssay AID1259418 (Broad Institute, 2018).
Out of some 3,400 compounds screened, about 840 (25%) were called active. Inconclusive results (about 11%) are left out. Not all results are given here. Potency and affinity values are given separately. A number with no mark means an inactive call.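 Rule for the calls: active = fitted half-maximal concentration of signal decrease at or below twice the sample's top tested concentration; inconclusive = flat curve between -70 and -30 percent, or poor fit; inactive = flat within 30 percent, signal rise, or potency above limit.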

Experiment: T. gondii growth inhibition with IFN-gamma, dose response, cell-based, ME49Luc, HeLa, luciferase, 72 h (AID 1259418)
Conditions: T. gondii ME49Luc in IFN-y HeLa, hits give low values, -100% = high-dose IFN-γ control wells; at 19.5 µM unless noted

| Structure (SMILES) | max activity |
| --- | --- |
| CCOC(=O)Cc1ccc(NC(=O)Nc2ccc(-c3nc(-c4ccc(C)cc4C)co3)cc2)cc1 | 11.1% |
| Cc1ccc(-c2nc(Cn3nnc(-c4nc(-c5ccc(Cl)cc5)no4)c3C)c(C)o2)cc1 | -14.4% [at 0.68 µM] |
| Cc1cccc(C2=NC3(CCN(CC(=O)Nc4ccc(F)cc4F)CC3)NC2=O)c1 | -4.98% [at 0.68 µM] |
| COc1cccc(CC(=O)Nc2ccc(-c3nc(-c4ccc(C)cc4C)co3)cc2)c1 | -8.08% [at 1.35 µM] |
| CCOC(=O)Cn1cc(CN2CCCC2c2c(C)noc2CC)c2ccccc21 (stereo not drawn) | 12.1% [at 0.16 µM] |
| CCn1cc(CN2CCCC2c2cc(C(C)C)no2)c2cc(OC)ccc21 (stereo not drawn) | 5.61% [at 0.16 µM] |
| CCn1cc(CN2CCCC2c2cc(C(C)C)on2)c2ccccc21 (stereo not drawn) | 8.42% [at 0.16 µM] |
| COC(=O)Cn1cc(CN2CCCC2c2cc(C(C)C)no2)c2cc(OC)ccc21 (stereo not drawn) | 18.8% [at 0.35 µM] |
| COc1ccc(CC(=O)N2CCC3(CC2)Nc2ccc(C)c(C)c2-n2cccc23)cc1 | 9.26% [at 0.68 µM] |
| COc1ccccc1NC(=O)N1CCc2nc(-c3ccc(C)cc3)sc2C1 | 44.9% |
| Cc1ccccc1-c1nc(CN2CCN(C(=O)Nc3ccc(Cl)cc3)CC2)c(C)o1 | -10.3% [at 0.35 µM] |
| CN(C)c1nc(N2CCOCC2)nc2c1CN(Cc1cccs1)CC2 | 13.4% [at 5 µM] |
| Cc1nc(N2CCCC2)nc2c1CCN(C(=O)c1ccoc1C)CC2 | -9.94% [at 0.3 µM] |
| CCOc1ccc(-c2nc3c(s2)CN(C(=O)Nc2cc(C)ccc2OC)CC3)cc1 | 14.6% |
| COc1ccc(OCC(=O)N2CCC(C(=O)NCCc3csc(-c4ccccc4)n3)CC2)cc1 | 12.9% |
| COc1ccc(-c2nc3c(s2)CN(S(=O)(=O)c2ccc(NC(C)=O)cc2)CC3)cc1 | 17.2% [at 10 µM] |
| CCCCCNC(=O)CCC1Nc2c3ccccc3nc(=S)n2C1=O (stereo not drawn) | 12.1% [at 5 µM] |
| Cc1ccccc1C(=O)N1CCC(C(=O)NCCc2csc(-c3ccccc3)n2)CC1 | 23.4% [at 1.35 µM] |
| O=C(NCCc1csc(-c2ccccc2)n1)[C@H]1CCCN1C(=O)c1ccccc1Br | -16.7% [at 0.16 µM] |
| O=C(NCCc1csc(-c2ccccc2)n1)C1CCN(C(=O)c2cccc(Cl)c2)CC1 | 7.04% [at 0.68 µM] |
| CCOc1ccccc1C(=O)N1CCC(C(=O)NCCc2csc(-c3ccccc3)n2)CC1 | -11.4% [at 5 µM] |
| O=C(NCCc1csc(-c2ccccc2)n1)C1CCN(C(=O)c2ccc(F)c(F)c2)CC1 | 18% [at 5 µM] |
| Cc1nc(CCNC(=O)C2CCN(C(=O)c3ccccc3Cl)CC2)cs1 | -5.21% [at 1.35 µM] |
| O=C(Nc1ccc(-c2nc(-c3ccccc3)co2)cc1)Nc1cccc(Br)c1 | 8.78% [at 10 µM] |
| COc1ccc(CNc2nc(SCc3ccc(F)cc3)nc3ccccc23)cc1 | 10.3% |

| Structure (SMILES) | max activity |
| --- | --- |
| Fc1ccc(CSc2nc(Nc3ccc(F)c(F)c3)c3ccccc3n2)cc1 | 9.75% [at 1.35 µM] |
| Fc1ccc(Nc2nc(SCc3ccccc3Cl)nc3ccccc23)cc1 | 17.7% [at 0.68 µM] |
| CCOC(=O)CSc1nc(Nc2ccc(F)c(F)c2)c2ccccc2n1 | -35.1% [at 0.35 µM] |
| Fc1ccc(Nc2nc(SCc3cccc(Cl)c3)nc3ccccc23)cc1 | -13.6% [at 1.35 µM] |
| COc1cc(Nc2nc(SCc3ccc(Cl)cc3)nc3ccccc23)cc(OC)c1 | 21% [at 5 µM] |
| COc1ccc(-c2noc(C3CCCN3C(=O)c3sc(C)nc3C)n2)cc1 (stereo not drawn) | 11.1% [at 0.35 µM] |
| COc1ccc(CNC(=O)CCC2N=C3c4ccccc4N=C(SCc4cc(=O)n5ccccc5n4)N3C2=O)cc1 (stereo not drawn) | 14.6% [at 1.35 µM] |
| Cc1csc(-c2csc(S(=O)(=O)N3CCC(Cc4ccccc4)CC3)c2)n1 | -14% [at 0.35 µM] |
| O=C(CCC1Nc2c3ccccc3nc(=S)n2C1=O)NCc1ccc(F)cc1 (stereo not drawn) | 21.3% |
| Cc1cccc(-c2nc(CSc3nc4c(c(=O)[nH]3)CN(Cc3ccc(F)cc3)CC4)c(C)o2)c1 | 16.6% [at 0.16 µM] |
| CSc1ccc(-c2noc(-c3nnn(Cc4nc(-c5ccccc5)oc4C)c3C)n2)cc1 | 13.9% |
| COc1ccc(S(=O)(=O)Nc2ccc(-c3nc(-c4ccc(C)c(C)c4)co3)cc2)cc1 | 54.5% [at 10 µM] |
| CCn1nnc2c(NCCn3ccc4ccccc43)ncnc21 | -27.3% |
| Cc1nc(-c2cc(S(=O)(=O)NCCN3CCC(C)CC3)c(C)s2)sc1C | 16.1% [at 0.35 µM] |
| Cc1nc(-c2cc(S(=O)(=O)N3CCC(C)CC3)c(C)s2)sc1C | -8.09% [at 0.68 µM] |
| COc1ccc(NC(=O)Nc2ccc(-c3nc(-c4ccc(C)cc4)co3)cc2)cc1OC | -10.2% [at 1.35 µM] |
| COc1ccc(CC(=O)N2CCC3(CC2)Nc2cc(F)ccc2-n2cccc23)cc1 | 9.99% [at 0.16 µM] |
| Cc1ccc(-c2coc(-c3ccc(NS(=O)(=O)c4ccc(Br)cc4)cc3)n2)cc1C | 22% [at 0.68 µM] |
| CN1C(=O)c2cc(NC(=O)Cc3cccs3)ccc2OC[C@@H]2O[C@H](CC(=O)N[C@@H]3CCN(Cc4ccccc4)C3)CC[C@@H]21 | 12.6% [at 0.6 µM] |
| CN1C(=O)c2cc(NC(=O)Cc3cccs3)ccc2OC[C@@H]2O[C@H](CC(=O)N[C@H]3CCN(Cc4ccccc4)C3)CC[C@@H]21 | 21.7% |
| Cc1ccc(-c2coc(-c3ccc(NC(=O)Nc4ccccc4)cc3)n2)c(C)c1 | 15.7% [at 0.16 µM] |
| Cc1ccc(N2CCN(C(=O)c3ccc(-c4csc(C5CC5)n4)cc3)CC2)c(C)c1 | 4.42% |
| COc1cc(NC(=O)Nc2ccc(-c3nc(-c4ccccc4)co3)cc2)cc(OC)c1 | 11.5% [at 0.16 µM] |
| COc1cccc(-c2nc3c(s2)CN(C(=O)Nc2ccc(OC)c(OC)c2)CC3)c1 | 7.26% |
| COc1cccc(-c2nc3c(s2)CN(C(=O)Nc2ccc(C)c(C)c2)CC3)c1 | 12.6% [at 2.6 µM] |

| Structure (SMILES) | max activity |
| --- | --- |
| Cc1ccc(-c2nc3c(s2)CN(C(=O)Nc2ccccc2C)CC3)cc1 | 18.7% |
| Cc1ccc(-c2nc3c(s2)CN(C(=O)Nc2cccc(C)c2)CC3)cc1 | 26.8% [at 10 µM] |
| COc1ccc(-c2nc3c(s2)CN(C(=O)Nc2cc(C)cc(C)c2)CC3)cc1 | 17.7% |
| COc1ccc(-c2nc3c(s2)CN(C(=O)Nc2ccc(C)cc2C)CC3)cc1 | 24.8% |
| Cc1nc(CCNC(=O)C2CCN(S(=O)(=O)c3ccc(F)c(F)c3)CC2)cs1 | 10.4% [at 5 µM] |
| Cc1ccc2c(c1C)-n1cccc1C1(CCN(C(=O)c3cccc(F)c3)CC1)N2 | -11.1% [at 0.35 µM] |
| O=C(NCCN1CCCC1)C1CCN(Cc2cc3ccccc3n2Cc2ccccc2Cl)CC1 | 6.81% |
| O=C(NCc1cccnc1)C1CCN(Cc2cc3ccccc3n2Cc2ccccc2Cl)CC1 | -4.69% [at 1.35 µM] |
| Cc1ccccc1Cn1c(CN2CCC(C(=O)NCCC(C)N3CCCC3)CC2)cc2ccccc21 (stereo not drawn) | 15.2% [at 0.16 µM] |
| O=C(Nc1ccc(-c2nc(-c3ccccc3)co2)cc1)Nc1ccccc1F | 103% |
| COc1ccc(Cl)cc1NC(=O)N1CCc2nc(-c3ccccc3)sc2C1 | -14.8% [at 0.35 µM] |
| CN(Cc1ccccn1)C(=O)C1=NOC2(CCN(S(=O)(=O)c3cccc(F)c3)C2)C1 (stereo not drawn) | 23.5% [at 10 µM] |
| Cc1ccc(-c2coc(-c3ccc(NC(=O)Nc4ccc(F)c(Cl)c4)cc3)n2)cc1 | 49.3% |
| CCc1c(C)sc2c1CCN(Cc1nc(-c3ccc(C(C)C)cc3)oc1C)C2c1ccccc1 (stereo not drawn) | 9.71% |
| Cc1ccccc1C(=O)Nc1cnc(N2CCC(C(N)=O)(N3CCCCC3)CC2)c(C(=O)O)c1 | -6.96% [at 1.35 µM] |
| CCc1ccc(S(=O)(=O)N2CCC3(CC2)NCCN=C3NCc2ccc(Cl)cc2)cc1 | 17.4% [at 10 µM] |
| CCc1ccc(S(=O)(=O)N2CCC3(CC2)NCCN=C3NCc2cc(F)cc(F)c2)cc1 | 16.8% |
| CC(C)Cc1ccc(S(=O)(=O)N2CCC3(CC2)NCCN=C3NCc2cccc(F)c2)cc1 | 16.8% [at 10 µM] |
| Cc1cnn(C(C)C(=O)N2CCc3[nH]nc(-c4ccc(F)c(F)c4)c3C2)c1 (stereo not drawn) | 11.2% |
| Cc1ccc(-c2coc(-c3ccc(NC(=O)Nc4ccccc4Cl)cc3)n2)cc1 | 13.9% [at 0.16 µM] |
| COC(=O)C1CCN(S(=O)(=O)c2cc3c4c(c2)CCC(=O)N4CCC3)CC1 | 9.1% [at 1.35 µM] |
| CCOc1ccc(-c2nc3c(s2)CN(S(=O)(=O)c2cc(C)cc(C)c2)CC3)cc1 | -12.1% [at 2.6 µM] |
| COc1ccc(-c2nc(NCc3cccc(Cl)c3)c3ccccc3n2)cc1 | -12% [at 0.35 µM] |
